HSF1 inh – HSF1 inhibitors in luciferase reporter cells, primary screen, cell-based, NIH3T3, luminescence | NIH3T3-HGL HSE-luciferase, MG132-induced, luminescence 8 h; active compounds read low | actives 0.77% (n = 300,000) | activity change, negative = inhibition, % at 7.5 µM (by protocol);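 active = more than half of replicate wells show activity change below -50%, luminescence cut by over half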;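 also: luciferase reports HSF-1 transcriptional activity via heat shock element; 0% = median of DMSO wells and -100% = zero luminescence signal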
NOD2 RIPK2 PPI – NOD2-RIPK2 binding disruptors in cells, primary screen, fluorescence, CHO cells, BLA complementation; Receptor-interacting serine/threonine-protein kinase 2 (Homo sapiens), O43353; CCF4 ratio; inhibition, % at 4.98 µM; actives 0.38% (n = 360,000); in the data active = inhibition above about 21%;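 also: 0% = vehicle only and 100% = reference blocker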
TLR9-MyD88 inh – inhibitors of TLR9-MyD88 association in cells, primary screen, cell-based, CHO, BLA complementation, fluorescence; Toll-like receptor 9 (Homo sapiens) + Myeloid differentiation primary response protein …; CCF4 FRET ratio; inhibition, % at 4.98 µM; actives 0.21% (n = 340,000); AID 504734, 2011;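 active = inhibition above the mean over all tested compounds plus 3 SD, cut at about 21% in these data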;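 also: 0% = DMSO only wells and 100% = clavulanate BLA inhibitor control wells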
TLR4-MyD88 BLA – inhibitors of TLR4-MyD88 association in cells, primary screen, cell-based, HeLa CL3-4, BLA complementation, FRET ratio; HeLa CL3-4 TLR4/MyD88 BLA complementation; actives 0.18% (n = 200,000); inhibition, % at 8.4 µM; in the data active = inhibition above about 25%;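 also: 0% = vehicle and 100% = reference inhibitor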
HSF-1 act – HSF-1 activators, primary screen, NIH3T3-HGL cells, MG132 stress, luminescence, single point; NIH3T3-HGL HSF-1 luciferase reporter, 8 h; 100% = twice DMSO control signal; AID 504408, 2011; actives 1.7% (n = 300,000); activation, % at 9 µM;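 active = mean replicate activation of at least 50% with a set share of replicates each reaching 50%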;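 also: 0% = median of the neutral control wells and 100% = twice that signal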
* marks the source's active call; other numbers are inactive results; ? = inconclusive; · = not tested or not shown. In the library only some 2.4% were active in any assay of this set; here they are far more common.

SMILES | HSF1 inh | NOD2 RIPK2 PPI | TLR9-MyD88 inh | TLR4-MyD88 BLA | HSF-1 act
COCCn1c(C)cc(C(=O)COC(=O)c2cc3c(s2)CCC3)c1C | 19.3 | 5.6 | 5.9 | -4.0 | 21.7
O=S(=O)(NCc1ccc(C(F)(F)F)cc1)c1ccc(-n2cnnn2)cc1 | -90.3* | -2.9 | 5.7 | · | -93.0
CCOC(=O)c1sc(NC(=O)CCN2CCCCCC2)c(C(=O)OCC)c1C | 152.5 | 2.4 | 11.3 | 16.6 | 193.4*
CSc1ccc(CN(C)Cc2cc(=O)oc3c(C)c(C)ccc23)cc1 | -69.1* | 1.2 | -8.6 | · | -75.0
COc1ccc(NC(=O)N2CCCc3ccccc32)cc1OC | -1.7 | -8.5 | 1.4 | · | 10.8
CC1(C)Cc2c(sc(NC(=O)c3ccc4ncsc4c3)c2C(N)=O)C(C)(C)N1 | -52.8* | 8.1 | -1.1 | 6.9 | -53.6
CCn1nccc1NC(=O)c1ccc2sc([C@@H]3O[C@H](CO)[C@H](O)[C@H](O)[C@H]3O)nc2c1 | · | -2.6 | · | · | ·
CCOC(=O)C(=CNc1ccc(C#N)cc1)C(=O)OCC | 36.8 | -12.9 | -10.3 | 0.2 | 59.8*
CCOC(=O)c1[nH]c(C)c(C(=O)Nc2ccc(C)c(C)c2)c1C | 11.5 | 3.4 | -2.5 | 1.7 | 12.4
COCCNc1nc2cc(-c3ccc(F)cc3)sc2c(=O)n1C | · | 0.5 | · | · | ·
O=C(CN1C(=O)c2ccccc2S1(=O)=O)c1ccc2c(c1)OCCO2 | -78.4* | -18.8 | -0.1 | · | -81.4
COc1ccc(OC)c(C=Nc2ccccc2-c2nc3ccccc3[nH]2)c1 | 19.3 | 3.9 | 5.6 | 4.8 | 29.3
CN1CC=C2C(C#N)=C(N)C(C#N)(C#N)C(c3cccc(Cl)c3Cl)C2C1 (stereo not drawn) | 63.5 | 9.3 | -8.7 | 9.0 | 113.3*
C[C@@H]1C(NC(=O)c2ccccc2)CC2CC1C2(C)C (stereo partly drawn) | 20.9 | -9.0 | -16.1 | · | 73.4*
COc1ccc(C(=O)Nc2ccccc2C(=O)Nc2ccccc2C(=O)O)cc1 | 20.5 | 4.8 | -9.9 | · | ?
COc1ccc(C(C)N2CC34C=CC(O3)C(C(=O)O)C4C2=O)cc1 (stereo not drawn) | -64.2* | 1.6 | 3.6 | -10.0 | -69.3
COc1ccc(N(C(=O)c2ccco2)C(C(=O)NC2CCCC2)c2cccs2)cc1OC (stereo not drawn) | -2.6 | -20.5 | -4.1 | -4.2 | 0.4
CCCCC(=O)Nc1ccc(C(=O)NNC(=O)c2ccc(C)c(Br)c2)cc1 | -5.7 | 0.2 | -1.4 | -7.0 | 2.7
O=C1CN(S(=O)(=O)c2cc(Br)ccc2Br)CCN1 | · | 5.6 | -6.5 | · | ·
N#CC1(C#N)COC23CCCCC2C1(C#N)C(=N)O3 (stereo not drawn) | -70.3* | 4.4 | 4.8 | -7.8 | -76.3
O=C(N/N=C/CCc1ccccc1)c1ccccc1 | 32.5 | -4.4 | 3.2 | -7.3 | 76.3*
COc1ccc(C(=O)O/N=C(\N)c2ccccc2)cc1OC | 32.1 | -6.3 | -1.7 | · | 55.9*
O=C(Oc1cc(=O)oc2c1c(=O)n1c3c(cccc23)CC1)c1ccccc1 | 0.8 | -9.6 | -3.1 | · | -4.5
Cc1ccc(C(=O)N2CCN(S(=O)(=O)c3sc(C(=O)O)c(C)c3C(=O)O)CC2)s1 | · | -8.7 | -2.9 | · | ·
O=C(Nc1ccn(CCCNCC(c2ccccc2)c2ccccc2)c(=O)n1)OCc1ccccc1 | · | -2.2 | -2.9 | · | ·
SMILES | HSF1 inh | NOD2 RIPK2 PPI | TLR9-MyD88 inh | TLR4-MyD88 BLA | HSF-1 act
CN(CC(=O)Nc1ccc(F)c(F)c1F)C(=O)CC1CCCCC1 | · | 0.5 | -14.7 | · | ·
CCn1c(=O)cc(SCC(=O)Nc2ccc(Cl)cc2)c2ccccc21 | 32.1 | 6.3 | 2.7 | -9.9 | 97.0*
O=C(/C=C/c1ccc(F)cc1)Nc1nc2ccccc2[nH]1 | 10.4 | · | · | 9.3 | 54.8*
COc1ccc(-c2cc(C(=O)Nc3ccccc3O)c3ccccc3n2)cc1OC | 43.5 | -12.9 | 5.9 | 1.2 | 70.9*
Cc1cc(N/N=C/c2c[nH]c3ccccc23)c2ccccc2n1 | -2.2 | -12.3 | -4.6 | 5.0 | 7.8
O=C1CC(/C=C/c2ccc(Cl)cc2)=Nc2ccccc2N1 | 62.8 | 3.0 | -7.7 | -7.8 | 70.3*
O=S(=O)(Nc1nc2ccccc2nc1Cl)c1ccc(Br)cc1 | -54.4* | -7.3 | -1.8 | -4.9 | -64.5
COCCNC(=O)C1CC(=O)N(C2CCCCC2)C1 (stereo not drawn) | 15.0 | -7.2 | 2.8 | -0.7 | 55.4*
COc1ccc(N(C)S(=O)(=O)c2cccc(C(=O)Nc3nnc(C4CC4)s3)c2)cc1 | -39.4 | 8.9 | 5.1 | -5.1 | -52.0
CSc1nc2ccc(NS(=O)(=O)c3ccc([N+](=O)[O-])cc3)cc2s1 | -89.0* | -3.7 | · | · | -91.3
COc1ccccc1-c1noc(CCCC(=O)NC2CCCCC2)n1 | -9.7 | -6.3 | -0.3 | · | 11.5
CN(CC(=O)Nc1ccccc1Br)C(=O)CN1CCN(Cc2ccc(Cl)cc2)CC1 | · | -1.8 | 4.2 | · | ·
CCOC(=O)N1CCN(c2ncnc3c2[nH]c2ccc(OC)cc23)CC1 | -3.7 | -8.0 | 1.7 | 17.6 | -13.4
O=C(OCC(=O)N1CCNC1=O)c1ccccc1Cl | · | 5.3 | 3.0 | · | ·
Cc1ccc(C#N)c(SCc2ccccc2F)n1 | 11.8 | -15.3 | · | · | 36.3
O=C1Nc2ccccc2C1=Nc1ccc(F)cc1 | -36.9 | 8.8 | 7.9 | · | -51.1
Cc1ccc(NC(=O)Nc2ccccc2)nc1 | 33.2 | 0.0 | -8.5 | · | 54.4*
C=CCN=C1NN=C(c2cc(C)n(CCOC)c2C)CS1 | -8.8 | -6.3 | 1.3 | -12.7 | -12.3
O=C1[C@H]2[C@@H](c3ccc(C(F)(F)F)cc3)N[C@]3(CCCN(Cc4ccco4)C3=O)[C@H]2C(=O)N1Cc1ccccc1 | · | 0.8 | 12.4 | · | ·
Cc1ccc(NC(=O)N2CCc3ccccc32)cc1C | 15.5 | -15.5 | 0.9 | 3.3 | 51.3*
N#C/C(=C/Nc1ccccc1)c1ccsc1 | 9.1 | -12.1 | 4.6 | 4.4 | 17.3
Cc1cc(NCc2ccccn2)n2nc(C)c(-c3ccc(Cl)cc3)c2n1 | · | 2.5 | -0.5 | · | ·
O=C(Cc1ccc(Cl)cc1)N1CCc2ccccc2C1 | 45.5 | -1.1 | -1.4 | · | 59.0*
Cc1ccc(Nc2cc(C)nn2-c2nc(C)cc(=O)[nH]2)cc1 | -7.6 | 53.1* | 41.1* | 15.8 | -7.6
O=C(N/N=C/c1sc(=O)n(-c2ccccc2)c1Cl)c1ccccc1 | 34.9 | -5.2 | -12.2 | -3.5 | 66.1*
O=S(=O)(c1cc(Cl)ccc1Cl)N1CC2CCCN2c2ccc(C(F)(F)F)cc21 (stereo not drawn) | 24.8 | 11.2 | -8.5 | -12.4 | 70.4*
CN1CCN(Cc2c(O)ccc3cc(Br)ccc23)CC1 | 112.2 | · | · | 14.5 | 133.9*
O=S(=O)(Nc1nc2ccccc2nc1N1CCc2ccccc2C1)c1ccc(Br)cc1 | · | -2.1 | -1.1 | 10.2 | ·
CCCNC(=O)NC(=O)CSc1cccc(C(F)(F)F)c1 | 37.3 | -3.5 | 1.4 | 5.8 | 77.2*
CCn1c(C)c(/C=N/Nc2nc3ccccc3s2)c2ccccc21 | 14.2 | -8.2 | -2.6 | 2.2 | 53.2*

Screens deposited in PubChem by several laboratories.
